# Test results taken from PubChem BioAssay.
# “And” between values parts separate entries of the source, which are not always exact repeats. Equal values may be shown once. The source made the active and inactive calls.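 The calls were made as follows, unless noted: active = thallium flux through the channel raised or lowered by more than 3 SD from vehicle-only wells, actives on both sides; inactive = the rest.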
# How the values were obtained:
# [1] = Wnt pathway potentiators raising nuclear beta-catenin – imaging, WNT3A-conditioned medium, mouse C2C12, NPC library, primary screen (AID 1117326; in the data active = nuclear beta-catenin stimulation mostly above about 4.2%, no sharp cut-off; inactive = mostly below about 10%); conditions: stronger effect = higher value
# [2] = stimulators of insulin release from INS-1E, primary screen, cell-based, 5 mM glucose, NPC library (AID 1117329;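 active = compound raises insulin release from rat beta cells at 5 mM glucose, no numeric limit stated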); conditions: rat INS-1E insulin secretion, at 10 µM, stronger effect = higher value
# [3] = growth inhibition of GSK3B-pretreated HCT116 cells – cell-based, CellTiter-Glo, 0.2 to 20 µM (AID 1117336;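 active = compounds lowering colon cancer cell viability after pretreatment blocking the GSK3B kinase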); conditions: HCT116 viability after GSK3B inhibitor, at 20 µM, stronger effect = higher value
# [4] = inhibition of endothelial tube formation, primary screen, imaging, VEGF stimulated, CD31 staining, tube area, NPC library (AID 1117340;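 active = compound that reduces growth-factor-driven endothelial tube area in a mixed cell culture, no cutoff stated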); conditions: VEGF-stimulated ADSC/ECFC co-culture, at 10 µM, stronger effect = higher value
# [5] = GLP1 release stimulators, primary, NCI-H716, NPC library (AID 1117341;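 active = compound raises GLP1 secretion from the human gut endocrine cells, with no numeric limit stated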); conditions: NCI-H716 cells, at 10 µM, stronger effect = higher value
# [6] = HCT116 colon cancer cell growth inhibition, primary screen, CellTiter-Glo luminescence, NPC library (AID 1117342;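 active = compounds that lower survival of HCT116 colon cancer cells in the luminescence readout, no numeric limit stated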); conditions: at 20 µM (top of the series)
# [7] = reduced SW480 viability measured with CellTiter-Glo, NPC library, primary (AID 1117343;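 active = compounds that lower viability of the colon cancer cells in the luminescence readout, with no numeric limit stated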); conditions: CellTiter-Glo luminescence; at 20 µM (top of the series)
# [8] = NPC library primary testing for decreased DLD-1 cell viability via CellTiter-Glo (AID 1117346;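 active = compounds that lower survival of DLD-1 colon cancer cells in the luminescence readout, no cutoff given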); conditions: DLD-1 viability, CellTiter-Glo luminescence; at 20 µM (top of the series)
# [9] = target: 6-phosphogluconate dehydrogenase, decarboxylating (Homo sapiens) (UniProt P52209); experiment: inhibition of human phosphogluconate dehydrogenase – biochemical, recombinant enzyme, NADPH absorbance, primary screen (AID 1159550;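 active = at least 20% inhibition of 6-phosphogluconate dehydrogenase activity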); conditions: recombinant 6PGD, NADPH absorbance 341 nm; at 10 µM; stronger effect = higher value
# Chain of 6-phosphogluconate dehydrogenase, decarboxylating (Homo sapiens) (P52209 whole entry, looked up): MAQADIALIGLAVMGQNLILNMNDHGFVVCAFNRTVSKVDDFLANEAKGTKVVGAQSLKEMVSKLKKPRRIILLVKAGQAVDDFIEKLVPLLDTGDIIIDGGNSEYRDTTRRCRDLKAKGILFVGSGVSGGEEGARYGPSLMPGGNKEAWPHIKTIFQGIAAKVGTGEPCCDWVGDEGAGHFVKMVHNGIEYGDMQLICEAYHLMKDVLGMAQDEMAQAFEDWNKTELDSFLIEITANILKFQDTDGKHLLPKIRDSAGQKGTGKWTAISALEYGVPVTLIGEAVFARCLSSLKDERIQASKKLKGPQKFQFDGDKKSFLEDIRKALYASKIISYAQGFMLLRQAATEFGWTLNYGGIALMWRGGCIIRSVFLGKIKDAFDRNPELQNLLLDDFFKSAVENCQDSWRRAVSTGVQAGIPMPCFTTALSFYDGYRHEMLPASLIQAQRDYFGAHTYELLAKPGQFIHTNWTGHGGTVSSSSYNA
# [10] = modulation of C. elegans fzo-1 (AID 1259413; call rule not given here;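 also: fzo-1 mutant C. elegans worms in liquid wells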); conditions: C. elegans fzo-1 modulator screen, mean read-out; stronger effect = higher value
# [11] = EMT-state selective cytotoxicity in co-culture – imaging, PC-3E GFP, TEM4-18 mCherry, primary screen (AID 1345086;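 active = compounds killing one labelled cell type while sparing the other, by normalised counts and ratio limits, not self-fluorescent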;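 as to all read-outs here: cells exposed to compound for 72 h before imaging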;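 as to red/green cell ratio (normalised): normalised mesenchymal count divided by normalised epithelial count so high means epithelial killing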); conditions: PC-3E GFP / TEM4-18 mCherry co-culture, imaging cell counts, at 1 µM; for red/green cell ratio (normalised): actives lie on both sides, counts scaled to control wells, 1 = unselective
# [12] = MELAS cybrid and Rieske KO viability enhancers – cell-based, MELAS cybrids, Rieske KO mouse fibroblasts, CellTiter-Glo, primary screen (AID 1508586;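 active = mean z-score across replicates of 1.96 or higher in either the MELAS or the Rieske mutant cell line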;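 also: z relative to plate mean and SD of compound and empty wells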); conditions: low glucose
# [13] = target: NAD(+) hydrolase SARM1 (Homo sapiens) (UniProt Q6SZW1); experiment: blocking NAD cleavage by SARM1 SAM-TIR – cell lysate, NAD-Glo luminescence (AID 1508614;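 active = compound whose remaining NAD level is above about 45 nM, limit read from the data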;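 also: higher remaining NAD means stronger inhibition of SARM1 NADase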); conditions: SAM-TIR HEK293T lysate NADase, at 1 µM, stronger effect = higher value
# Chain of NAD(+) hydrolase SARM1 (Homo sapiens) (Q6SZW1 whole entry, looked up, the tested form may be a part): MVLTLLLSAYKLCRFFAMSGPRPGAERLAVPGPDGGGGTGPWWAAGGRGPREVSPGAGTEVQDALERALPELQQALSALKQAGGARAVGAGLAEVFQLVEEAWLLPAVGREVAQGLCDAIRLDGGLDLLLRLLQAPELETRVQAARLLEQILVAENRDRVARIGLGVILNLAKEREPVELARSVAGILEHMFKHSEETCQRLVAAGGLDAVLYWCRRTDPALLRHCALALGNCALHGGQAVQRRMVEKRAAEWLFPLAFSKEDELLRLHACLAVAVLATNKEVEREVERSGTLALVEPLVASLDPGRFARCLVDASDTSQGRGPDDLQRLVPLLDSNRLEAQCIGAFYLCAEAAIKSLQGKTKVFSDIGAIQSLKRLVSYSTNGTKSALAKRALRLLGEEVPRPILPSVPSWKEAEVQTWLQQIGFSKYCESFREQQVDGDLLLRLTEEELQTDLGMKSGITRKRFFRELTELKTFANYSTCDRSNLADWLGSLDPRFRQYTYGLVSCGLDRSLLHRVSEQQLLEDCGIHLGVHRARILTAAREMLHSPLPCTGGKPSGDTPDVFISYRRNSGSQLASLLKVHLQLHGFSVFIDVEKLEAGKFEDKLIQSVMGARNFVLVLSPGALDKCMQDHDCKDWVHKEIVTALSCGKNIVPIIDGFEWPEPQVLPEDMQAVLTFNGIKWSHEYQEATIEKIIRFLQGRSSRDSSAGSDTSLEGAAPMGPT
# [14] = target: Mitogen-activated protein kinase 7 (Homo sapiens) (UniProt Q13164); experiment: Gal4-ERK5 driven luciferase induction – cell-based, HTS, primary screen (AID 1508626;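 active = luciferase signal above three times the same-plate solvent-only control wells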;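 also: luciferase driven by Gal4-ERK5 fusion binding five Gal4 sites before minimal TATA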); conditions: HeLa Gal4-ERK5 transactivation, 18 h, at 5 µM, stronger effect = higher value
# Chain of Mitogen-activated protein kinase 7 (Homo sapiens) (Q13164 whole entry, looked up, the tested form may be a part): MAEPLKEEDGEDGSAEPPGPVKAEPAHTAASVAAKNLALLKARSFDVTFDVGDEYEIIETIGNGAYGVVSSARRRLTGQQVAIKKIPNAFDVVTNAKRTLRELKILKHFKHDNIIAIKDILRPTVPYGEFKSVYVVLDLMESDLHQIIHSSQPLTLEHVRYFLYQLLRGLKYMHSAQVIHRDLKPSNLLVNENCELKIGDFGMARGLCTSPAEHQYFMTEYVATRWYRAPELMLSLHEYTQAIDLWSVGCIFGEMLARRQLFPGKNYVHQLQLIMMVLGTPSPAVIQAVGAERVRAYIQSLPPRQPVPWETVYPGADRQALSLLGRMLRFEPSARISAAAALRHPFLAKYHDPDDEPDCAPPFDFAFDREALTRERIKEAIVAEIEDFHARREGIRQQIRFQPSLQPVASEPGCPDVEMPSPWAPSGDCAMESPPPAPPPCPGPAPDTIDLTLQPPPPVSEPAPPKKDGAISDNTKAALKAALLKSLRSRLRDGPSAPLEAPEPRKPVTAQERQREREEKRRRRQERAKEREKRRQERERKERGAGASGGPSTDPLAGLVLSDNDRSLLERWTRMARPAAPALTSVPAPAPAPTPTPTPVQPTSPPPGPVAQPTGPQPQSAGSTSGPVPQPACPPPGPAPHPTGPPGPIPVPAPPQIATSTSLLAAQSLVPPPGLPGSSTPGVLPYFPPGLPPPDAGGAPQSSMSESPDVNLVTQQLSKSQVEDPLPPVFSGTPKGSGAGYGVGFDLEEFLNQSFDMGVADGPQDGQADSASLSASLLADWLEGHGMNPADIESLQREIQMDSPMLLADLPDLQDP
# F380Y = experiment: BK channel mutant inhibitors and activators – cell-based, U2OS BacMam, thallium flux, beta subunits, selectivity assay, profiling panel (AID 1259406); conditions: U2OS BacMam BK variants, at 30 µM;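 also: initial slope of Thallos dye fluorescence rise after thallium is added; log ratio against the mean of 0.3% DMSO vehicle wells on the same plate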
# F380Y/beta1 = experiment: as above; conditions: U2OS BacMam BK variants, at 30 µM
# F380Y/beta2Delta = experiment: as above; conditions: U2OS BacMam BK variants, at 30 µM
# F380Y/beta4 = experiment: as above; conditions: U2OS BacMam BK variants, at 30 µM
# [15] = measured here: epithelial PC-3E GFP cell survival
# [16] = measured here: mesenchymal TEM4-18 mCherry cell survival
# [17] = MELAS cybrid survival, CellTiter-Glo 48 h, stronger effect = higher value
# [18] = Rieske KO mouse fibroblast survival, CellTiter-Glo 72 h
structure (smiles),measurement,setting,value
N[C@@H]1CONC1=O,nuclear beta-catenin stimulation,[1]; at 10 µM,0.4% (inactive)
same,nuclear beta-catenin stimulation,"[1]; stimulation, at 2 µM",3.4%
same,insulin secretion stimulation,[2],1.4% (inactive)
same,viability decrease,[3],-9.9% (inactive)
same,tube area decrease,[4],3.2% (inactive)
same,GLP1 secretion stimulation,[5],-0.7% (inactive)
same,inhibition of viability,[6],8.67% (inactive)
same,viability decrease (inhibition),[7],-6.2% (inactive)
same,viability decrease (inhibition),[8],-14.1% (inactive)
same,inhibition,[9],6.28% (inactive)
same,mean signal,[10],211 (inactive)
same,red/green cell ratio (normalised),[11],1.34 (inactive)
same,normalised cell number,[11]; [15],1.27
same,normalised cell number,[11]; [16],1.71
same,z-score,[12]; [17],0.819 (inactive)
same,z-score,[12]; [18],0.724
same,remaining NAD,[13],10 nM (inactive)
same,luciferase signal,[14],64 AU (inactive)
same,log fold change Tl+ flux,F380Y,0.0411 (inactive) and -0.0245 (inactive)
same,log fold change Tl+ flux,F380Y/beta1,0.0612 (inactive)
same,log fold change Tl+ flux,F380Y/beta2Delta,-0.00859 (inactive) and -0.0479 (inactive)
same,log fold change Tl+ flux,F380Y/beta4,0.0351 (inactive)
CCc1cc(C(N)=S)ccn1,nuclear beta-catenin stimulation,[1]; at 10 µM,0.1% (inactive)
same,nuclear beta-catenin stimulation,"[1]; stimulation, at 2 µM",0.5%
same,insulin secretion stimulation,[2],1% (inactive)
same,viability decrease,[3],-19.3% (inactive)
same,tube area decrease,[4],2.7% (inactive)
same,GLP1 secretion stimulation,[5],-4% (inactive)
same,inhibition of viability,[6],-7.9% (inactive)
same,viability decrease (inhibition),[7],6.3% (inactive)
same,viability decrease (inhibition),[8],-11% (inactive)
same,inhibition,[9],11% (inactive)
same,mean signal,[10],267 (inactive)
same,red/green cell ratio (normalised),[11],0.96 (inactive)
same,normalised cell number,[11]; [15],1.01
same,normalised cell number,[11]; [16],0.97
same,z-score,[12]; [17],0.0369 (inactive) and 0.0584 (inactive)
same,z-score,[12]; [18],0.0377 and 0.257
same,remaining NAD,[13],10 nM (inactive)
same,luciferase signal,[14],40 AU (inactive)
same,log fold change Tl+ flux,F380Y,0.0115 (inactive)
same,log fold change Tl+ flux,F380Y/beta1,0.0016 (inactive)
same,log fold change Tl+ flux,F380Y/beta2Delta,-0.0262 (inactive)
same,log fold change Tl+ flux,F380Y/beta4,0.0197 (inactive)
